Sampled rows, rich in hits. Any-hit rate of the full collection: about 1.2%.
RGS4-Gao reg = modulators of RGS4 binding to Galphao, primary screen, biochemical, multiplexed bead flow cytometry. actives lie on both sides. binding response (% of control), % at 10 µM. 220,000 compounds, 0.33% hits; in the data active = binding response below about 49% or above about 150%; inactive = in between;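 also: fluorescent Galphao activated with aluminum fluoride binding bead-coupled RGS4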
RGS8-Gao reg = RGS8-Galphao binding modulators, primary screen, biochemical, multiplexed bead flow cytometry | response (percent of control binding), % at 10 µM | actives lie on both sides | 220,000 compounds, 0.34% hits | Guanine nucleotide-binding protein G(o) subunit alpha (Homo sapiens), P09471 | AID 1423, 2008; in the data active = response below about 60% or above about 140%; inactive = in between;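 also: Galphao activated as the GDP aluminium fluoride complex binding bead-coupled RGS8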
Avidin bead fluor = green autofluorescence of compounds with avidin beads – biophysical, 488/530 nm, flow cytometry, artefact control, profiling panel; compound fluorescence 488/530 nm; stronger effect = higher value; fluorescence (KMESF) at 10 µM; 220,000 compounds, 0.38% hits; in the data active = fluorescence above about 47
RGS16-Gao HTS = modulators of RGS16 binding to Galphao, primary screen, biochemical, human proteins, multiplexed bead flow cytometry. Regulator of G-protein signaling 16 (Homo sapiens) + Guanine nucleotide-binding protein …. bead-based flow cytometry RGS16-Galphao binding, fluorescence; actives lie on both sides. binding response (% of control), % at 10 µM. 220,000 compounds, 0.38% hits. AID 1441, 2008;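 also: Galphao activated by GDP with aluminum fluoride before binding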
Target sequence (O15492 whole entry, looked up): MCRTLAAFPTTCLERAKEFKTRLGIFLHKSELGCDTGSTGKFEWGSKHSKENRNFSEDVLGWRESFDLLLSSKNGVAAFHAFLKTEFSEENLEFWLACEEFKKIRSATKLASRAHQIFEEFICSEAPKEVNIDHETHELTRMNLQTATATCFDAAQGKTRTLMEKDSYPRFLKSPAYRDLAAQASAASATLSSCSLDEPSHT
Target sequence (P09471 whole entry, looked up): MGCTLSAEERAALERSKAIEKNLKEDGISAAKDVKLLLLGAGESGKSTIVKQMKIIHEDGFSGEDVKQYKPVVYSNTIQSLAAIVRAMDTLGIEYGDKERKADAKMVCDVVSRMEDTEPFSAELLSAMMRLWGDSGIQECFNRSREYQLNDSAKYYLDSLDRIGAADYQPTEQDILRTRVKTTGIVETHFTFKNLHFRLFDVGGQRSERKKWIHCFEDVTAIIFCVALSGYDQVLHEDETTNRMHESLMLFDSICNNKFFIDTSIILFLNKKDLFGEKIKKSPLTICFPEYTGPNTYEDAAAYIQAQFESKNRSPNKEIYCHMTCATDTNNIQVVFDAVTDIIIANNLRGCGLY
RGS7-Gao reg = RGS7-Galphao binding modulators, primary screen, biochemical, multiplexed bead flow cytometry; Guanine nucleotide-binding protein G(o) subunit alpha (Homo sapiens), P09471; actives lie on both sides; binding response (% of control), % at 10 µM; 220,000 compounds, 0.35% hits; in the data active = binding response below about 49% or above about 150%; inconclusive = no clear call, values can overlap the other calls; inactive = in between;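 also: fluorescent Galphao held in activated GDP-AlF4 state binding bead-coupled RGS7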
GSH bead fluor = compound fluorescence on glutathione beads, profiling panel, artefact control, biophysical, 488/530 nm, flow cytometry | GSH beads flow cytometry, compound fluorescence 488/530 nm; stronger effect = higher value | fluorescence (KMESF) at 10 µM | 190,000 compounds, 0.25% hits; in the data active = fluorescence above about 89;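 also: glutathione beads carrying GST-tagged Bcl family fusion proteins plus one bare bead set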
RGS4-Gao HTS = modulators of RGS–Galpha-o binding, primary screen, biochemical, multiplexed beads, flow cytometry, RGS4/7/8/16/19. shares compounds with RGS16-Gao HTS. multiplexed bead flow cytometry. RGS4–Galpha-o binding response, % at 10 µM. 1,600 compounds, 99% hits. AID 1504, 2009;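 also: fluorescently labeled Galpha-o bound to GDP with aluminium fluoride binding biotinylated RGS beads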
Avidin counter = disruption of biotin probe capture by avidin, counter-screen for RGS protein interaction modulators, biochemical, flow cytometry, bead-based; shares compounds with RGS16-Gao HTS; streptavidin beads, fluorescein-biotin binding; inhibition, % at 10 µM; 1,700 tested, under 10 active; AID 1783, 2009;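 active = inhibition above 50%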;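 also: median green fluorescence of gated singlet beads compared with DMSO control wells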
RGS8-Gao single = RGS8-Galphao binding modulators, confirmation, biochemical, multiplexed bead flow cytometry, single concentration; bead-based flow cytometry RGS8-Galphao binding, fluorescence; actives lie on both sides; shares compounds with RGS16-Gao HTS; binding response (% of control), % at 10 µM; 1,700 compounds, 3% hits; in the data active = binding response below about 72% or above about 130%; inactive = in between;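 also: Galphao activated as GDP AlF4 complex before binding bead RGS8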
RGS7-Gao confirm = RGS7-Galphao binding modulators, confirmation, biochemical, multiplexed bead flow cytometry, single concentration | shares compounds with RGS16-Gao HTS | response (percent of control binding), % at 10 µM | bead-based flow cytometry RGS7-Galphao binding; actives lie on both sides | 1,700 compounds, 7.8% hits | AID 1837, 2009; in the data active = response below about 75% or above about 130%; inactive = in between;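 also: fluorescent Galphao activated with GDP and aluminum fluoride binding bead-coupled RGS7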
RGS16-Gao single = modulators of RGS16-Galphao protein binding, confirmation, biochemical, single concentration, multiplexed bead flow cytometry; shares compounds with RGS16-Gao HTS; bead-based flow cytometry; actives lie on both sides; response (% of control binding), % at 10 µM; 1,700 compounds, 4% hits; AID 1838, 2009; in the data active = response below about 74% or above about 130%; inactive = in between;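 also: Galphao activated as the GDP aluminium fluoride complex binding bead-coupled RGS16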
RGS4-Gao single = modulators of RGS4-Galphao protein binding, confirmation, biochemical, single concentration, multiplexed bead flow cytometry. binding response (% of control), % at 10 µM. 1,700 compounds, 4% hits. actives lie on both sides. shares compounds with RGS16-Gao HTS. AID 1840, 2009; in the data active = binding response below about 74% or above about 130%; inactive = in between
RGS19-Gao conf = regulators of RGS19-Galphao binding, confirmation, biochemical, single point, multiplexed bead flow cytometry. shares compounds with RGS16-Gao HTS. bead-based flow cytometry RGS19-Galphao binding; actives lie on both sides. response (percent of control binding), % at 10 µM. 1,700 compounds, 5% hits; in the data active = response below about 50% or above about 160%; inactive = in between
Of the large screens only hits and unclear results are named; the others gave an inactive call (follow-up assays come after a bar, where shown); [ ] = dose if it differs, or a comment. Unless noted, no rule for the calls is given here.

O=C(Cc1ccccc1)Nc1ccccc1C(=O)O	none
Cc1nc(NC(=O)COC(=O)C2=NNC(=O)CC2)c(Cl)cc1Cl	none
CCOC(=O)c1sc(/S(C)=N\S(=O)(=O)c2cccc(Cl)c2)c2c1CCC=C2 (stereo unspecified)	RGS7-Gao reg inconclusive (no result: GSH bead fluor)
CCCc1nc2ccc(NC(=O)NCCC(=O)OCC)cc2c(=O)n1Cc1ccc(Cl)cc1	RGS16-Gao HTS 8.6 | RGS4-Gao HTS 89 | Avidin counter inactive | RGS8-Gao single inactive | RGS7-Gao confirm inactive | RGS16-Gao single inactive | RGS4-Gao single inactive | RGS19-Gao conf inactive
Cc1cccc(C(=O)N2CCN(c3ccc(N4CCOCC4)nn3)CC2)c1	RGS4-Gao reg 29, RGS8-Gao reg 37, RGS16-Gao HTS 22, RGS7-Gao reg inconclusive (no result: GSH bead fluor) | Avidin counter inactive | RGS8-Gao single inactive | RGS7-Gao confirm inactive | RGS16-Gao single inactive | RGS4-Gao single inactive | RGS19-Gao conf inactive
CSc1ncc(CN2CCc3c([nH]c4ccccc34)C2c2cccc(O)c2)cn1 (stereo unspecified)	none
NC(=O)c1c(/N=C/c2cccnc2)sc2c1CCCC2	RGS7-Gao reg inconclusive (no result: GSH bead fluor)
Fc1cccc(Cl)c1/C=N/n1c(-c2cccnc2)n[nH]c1=S	RGS8-Gao reg 59 | RGS4-Gao HTS 88 | Avidin counter inactive | RGS8-Gao single inactive | RGS7-Gao confirm inactive | RGS16-Gao single inactive | RGS4-Gao single inactive | RGS19-Gao conf inactive
CCC1(C(=O)OC)NC(c2cccc(F)c2)C2C(=O)N(C)C(=O)C21 (stereo unspecified)	none
Oc1oc(-c2ccc(Br)cc2)nc1C=Nc1ccc(Br)cn1	RGS8-Gao reg 146[activator] | RGS4-Gao HTS 134 | Avidin counter inactive | RGS8-Gao single inactive | RGS7-Gao confirm inactive | RGS16-Gao single inactive | RGS4-Gao single inactive | RGS19-Gao conf inactive
Cc1cccc(CSc2ncccc2C(=O)O)c1	RGS16-Gao HTS 285[activator] | RGS4-Gao HTS 122 | Avidin counter inactive | RGS8-Gao single inactive | RGS7-Gao confirm inactive | RGS16-Gao single inactive | RGS4-Gao single inactive | RGS19-Gao conf inactive
O=C(Nc1ccc2c(c1)OCCO2)c1coc2ccccc2c1=O	none

Bioassay records: PubChem BioAssay, NMMLSC
